The source of these data is PubChem BioAssay (NCATS).

Values joined by “and” are separate entries in the source; they are usually repeats but may differ in a detail not shown here. Equal values may be shown once. Inconclusive results are not listed. A call without a number means that no potency is given here. Active and inactive are the calls of the source. Unless noted, calls come from the whole dose curve; as a rule, active = well fitted curve in the direction sought with a large enough effect; inconclusive = small, poorly fitted or top-dose-only effect, or another doubt; inactive = no such curve, though single readings can be large; an effect the other way counts as inactive or inconclusive.

Chain of Cytochrome P450 2C19 (Homo sapiens) (P33261 whole entry, looked up): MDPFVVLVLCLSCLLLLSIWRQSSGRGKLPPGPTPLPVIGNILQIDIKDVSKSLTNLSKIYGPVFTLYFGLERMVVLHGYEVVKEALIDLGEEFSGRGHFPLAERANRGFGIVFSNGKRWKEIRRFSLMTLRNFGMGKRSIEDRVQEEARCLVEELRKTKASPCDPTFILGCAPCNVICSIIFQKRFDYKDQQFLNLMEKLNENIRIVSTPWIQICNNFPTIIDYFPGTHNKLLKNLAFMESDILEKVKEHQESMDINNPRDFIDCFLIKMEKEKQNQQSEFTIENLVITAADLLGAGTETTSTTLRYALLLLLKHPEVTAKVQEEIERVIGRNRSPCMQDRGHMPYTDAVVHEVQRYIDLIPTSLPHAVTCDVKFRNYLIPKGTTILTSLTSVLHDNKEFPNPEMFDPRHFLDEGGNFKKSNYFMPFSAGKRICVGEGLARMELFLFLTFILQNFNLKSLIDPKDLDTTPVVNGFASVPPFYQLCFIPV
Chain of Cytochrome P450 3A4 (Homo sapiens) (P08684 whole entry, looked up): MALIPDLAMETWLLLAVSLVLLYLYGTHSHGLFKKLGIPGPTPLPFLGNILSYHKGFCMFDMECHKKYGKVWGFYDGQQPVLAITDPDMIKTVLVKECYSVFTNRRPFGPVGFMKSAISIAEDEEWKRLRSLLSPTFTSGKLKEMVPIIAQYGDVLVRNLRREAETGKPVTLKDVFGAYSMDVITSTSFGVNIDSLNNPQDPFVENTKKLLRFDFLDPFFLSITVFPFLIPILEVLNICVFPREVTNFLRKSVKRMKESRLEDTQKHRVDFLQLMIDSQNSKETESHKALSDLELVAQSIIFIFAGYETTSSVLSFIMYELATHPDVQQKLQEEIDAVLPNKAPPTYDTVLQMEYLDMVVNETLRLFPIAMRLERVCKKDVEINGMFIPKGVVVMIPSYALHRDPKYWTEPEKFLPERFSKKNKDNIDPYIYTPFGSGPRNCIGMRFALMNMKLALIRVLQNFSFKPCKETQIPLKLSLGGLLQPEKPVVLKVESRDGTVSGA
Chain of Cytochrome P450 2D6 (Homo sapiens) (P10635 whole entry, looked up): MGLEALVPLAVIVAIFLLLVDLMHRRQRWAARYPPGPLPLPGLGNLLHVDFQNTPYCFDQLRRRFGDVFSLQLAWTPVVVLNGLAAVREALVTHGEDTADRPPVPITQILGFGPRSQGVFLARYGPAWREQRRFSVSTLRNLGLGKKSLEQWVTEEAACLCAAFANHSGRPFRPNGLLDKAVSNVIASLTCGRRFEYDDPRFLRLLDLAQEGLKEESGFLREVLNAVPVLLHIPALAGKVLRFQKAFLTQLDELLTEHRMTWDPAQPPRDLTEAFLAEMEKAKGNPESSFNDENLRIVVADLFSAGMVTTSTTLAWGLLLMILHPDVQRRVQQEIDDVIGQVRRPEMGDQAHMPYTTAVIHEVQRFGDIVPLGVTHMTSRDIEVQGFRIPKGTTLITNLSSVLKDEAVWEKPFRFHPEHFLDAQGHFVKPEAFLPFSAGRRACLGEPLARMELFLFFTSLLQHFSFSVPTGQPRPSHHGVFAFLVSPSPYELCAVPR

In one assay the target is Cytochrome P450 3A4 (Homo sapiens) (UniProt P08684). The assay can be described thus: qHTS Assay for Activators of Cytochrome P450 3A4 (AID 885). Note: nearly all actives have a fitted effect of over 65% in size. To be noted: recombinant CYP3A4, Luciferin-PPXE luminescence, 60 min; series mostly up to 57.1 µM. In a few lines:
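20nM CYP3A4 + 25uM Luciferin-PPXE (=KM), 200mM KPO4; cpd 10 min RT; NADPH regen, 60 min RT; stop w/ detection buffer, 20 min; luminescence. Normalized to 57 uM ketoconazole.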
For orientation: Quantitative high-throughput screening tests each substance at several concentrations.
Turning to `C[N+]1(C)CCN(c2ccccc2)CC1`, the result was inactive. On the same count and under the same terms, the value for `NC(=O)c1cc(N2CC2)c([N+](=O)[O-])cc1[N+](=O)[O-]` was “inactive”; that for `CCCn1c(=O)c2[nH]c(C3CCCC3)nc2n(CCCOC(=O)c2ccc(S(=O)(=O)F)cc2)c1=O` was “inactive”. For the molecule `CP(=O)(O)C1=CCNCC1`, the result was inactive. Regarding `Cc1[nH]c2ccc(O)cc2c1CCN`, the outcome was inactive. The same measure, in the same setting: the value for `NC(=O)CI` was “inactive”. Same read-out and setting: the same measure for `O=[N+]([O-])c1ccc2nc(N3CCNCC3)ccc2c1`: “inactive”.

The target in the next assay is Cytochrome P450 2D6 (Homo sapiens) (UniProt P10635). The assay can be described thus: qHTS Assay for Inhibitors and Substrates of Cytochrome P450 2D6 (AID 891). Note: nearly all actives have a fitted effect of over 60% in size. Note: potency is the fitted concentration of half-maximal effect. The note with it: recombinant CYP2D6, luciferin-ME EGE luminescence; series mostly up to 57.1 µM. Summed up:
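Human CYP2D6 (5 nM) with 30 uM Luciferin-ME EGE (at Km) in 100 mM KPO4, compound preincubated 10 min, then NADPH regeneration system for 60 min at room temperature. Luciferin read by luminescence; normalized to 1.43 uM quinidine.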
Take `Clc1cc(I)cc(Cl)c1NC1=NCCN1`: the Potency was 3.98 µM (active).

In the case of `CCCN(CCC)[C@@H]1CCc2cccc(O)c2C1`, the Potency is 3.16 µM (active) and 794 nM (active). The same measure, in the same setting: the same measure for `CN(N=O)c1ccc(O)c(O)c1`: “inactive”. With `O=c1ccc2[nH]cc(C3=CCNCC3)c2[nH]1`, the Potency was 2.51 µM (active). Turning to `CCCN(CCC)[C@H]1CCc2c(F)ccc(O)c2C1`, the Potency was 631 nM (active) and 1.58 µM (active).

System in another assay: not listed separately
The assay can be described thus: qHTS Assay for Identification of Small Molecule Antagonists for NFkB Signaling Pathway (AID 895; active = well fitted inhibition curve with a large enough effect in the signal ratio, with a control signal flat, not every such curve was filed as active; the % refers to the signal ratio; note: potency is the fitted concentration of half-maximal effect). To be noted: NFkB beta-lactamase reporter cells, FRET ratio 460/530; series mostly up to 38.3 µM. Summed up: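 NFkB-bla ME-180 cervical carcinoma cells with beta-lactamase reporter under NFkB response element; compounds added, then TNF alpha at 10 pM final (EC50), 5 h at 37 C. LiveBLAzer substrate 2 h, room temperature; emission 460/530 nm at 405 nm excitation.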
Take `C[N+](C)(C)CCOC(=O)CBr`: the Potency entry was “inactive”.

As for `N#CCCN`, the Potency entry is “inactive”.

Consider `Clc1cc(I)cc(Cl)c1NC1=NCCN1`, for which the Potency entry was “inactive”. Still for that read-out and setting: the value for `O=P(O)(O)C(Cl)(Cl)P(=O)(O)O` was “inactive”; that for `OCc1cnc[nH]1` was “inactive”; that for `NC(=O)c1cc(N2CC2)c([N+](=O)[O-])cc1[N+](=O)[O-]` was “inactive”.

`CCCn1c(=O)c2[nH]c(C3CCCC3)nc2n(CCCOC(=O)c2ccc(S(=O)(=O)F)cc2)c1=O`: the Potency is 10 µM (active). Take `COc1ccc2[nH]c3c(c2c1)CCNC3`: the Potency is 5.01 µM (active). As for `C[C@@H]1[C@@H]2Cc3ccc(O)cc3[C@@]1(C)CCN2CC1CC1`, the Potency entry is “inactive”. On the same count and under the same terms, the same measure for `Clc1ccc(N2C[C@H]3CC[C@@H](C2)N3)nn1`: “inactive”; for `NCCc1c[nH]c2ccc(C(N)=O)cc12`: “inactive”. The same measure, in the same setting: the value for `CC(C)NP(=O)(NC(C)C)OP(=O)(NC(C)C)NC(C)C` was “inactive”; that for `NCCc1ccc(S(=O)(=O)F)cc1` was “inactive”. Consider `Cc1[nH]c2ccc(O)cc2c1CCN`, for which the Potency result is “inactive”.

`NC(=O)CI`: the Potency entry is “inactive”.

Another assay deals with Cytochrome P450 2C19 (Homo sapiens) (UniProt P33261). The assay can be described thus: qHTS Assay for Inhibitors and Substrates of Cytochrome P450 2C19 (AID 899). Note: nearly all actives have a fitted effect of over 60% in size. Note: potency is the fitted concentration of half-maximal effect. The note with it: recombinant CYP2C19, luciferin-H EGE luminescence; series mostly up to 57.1 µM. Summed up:
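Human CYP2C19 (5nM) with Luciferin-H EGE at 10uM (its KM) in 50mM KPO4 was preincubated with compound for 10 min at 37C. NADPH regeneration started a 60 min 37C reaction. Luciferin was read by luminescence, normalized to 57uM ketoconazole.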
For `O=P(O)(O)C(Cl)(Cl)P(=O)(O)O`, the Potency entry is “inactive”. Still for that read-out and setting: the same measure for `CCC1(C)CC(=O)NC(=O)C1`: “inactive”; for `CN(N=O)c1ccc(O)c(O)c1`: “inactive”; for `O=c1ccc2[nH]cc(C3=CCNCC3)c2[nH]1`: 0.126 µM (active). With `Cc1[nH]c2ccc(O)cc2c1CCN`, the Potency was 7.94 µM (active).

Consider `O=[N+]([O-])c1ccc2nc(N3CCNCC3)ccc2c1`, for which the Potency entry is “inactive”.
